Assay outcomes: PubChem BioAssay, National Center for Advancing Translational Sciences (NCATS)
Only some compounds are listed: those with a hit (about 19% of all), similar ones and a draw of the others.
IL1B secr inh: inhibitors of inflammasome signaling (IL-1 beta secretion). THP-1 LPS/ATP IL-1B secretion, AlphaLISA, 16 h; hits give low values. activity change, % at 57.5 µM. 4.7% of 360,000 active. AID 743279; in the data active = activity change below about -50%; inconclusive = mostly about -30% to -49%
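THP-1 cells pretreated 1 hr with compounds (up to 57.5 uM final), then stimulated with LPS (250 ng/mL final) plus ATP (1.25 mM final); secreted IL-1B measured by AlphaLISA after 16 hr, decreased signal indicating inhibition.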
TDP1 cell noCPT: qHTS for Inhibitors of human tyrosyl-DNA phosphodiesterase 1 (TDP1): qHTS in cells in absence of CPT; AID 686978, 2013; 15% of 420,000 active; Potency, µM (top dose mostly 46.2 µM), without a hit: at the highest dose activity change, negative = growth inhibition, most hits filed as inhibitors; DT40 Tdp1-/- hTDP1 cells, no CPT, ATP luminescence, 48 h; note: potency is the fitted concentration of half-maximal effect; nearly all actives have a fitted effect of over 55% in size
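Stably hTDP1-transfected Tdp1-null chicken DT40 cells were treated with library compounds minus camptothecin and grown for at least 48 hr at 37 °C, after which cellular ATP was quantified by luminescence.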
ELG1 DNA repair: inhibitors of ELG1-dependent DNA repair in HEK293T cells; HEK293T ELG1-luciferase reporter, luminescence, 16 h; DNA damage induced by 5-fluorouridine; Potency, µM (top dose mostly 46.1 µM), without a hit: at the highest dose activity change, negative = inhibition, hits mostly inhibitors; 2.3% of 330,000 active; note: potency is the fitted concentration of half-maximal effect; nearly all actives have a fitted effect of over 55% in size
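Luminescence from the luciferase reporter, measured 30 min after ONE-Glo reagent at room temperature, was the read-out. Beforehand, 2,000 cells per well were exposed for 16 hr at 37 °C to 5-fluorouridine together with compound or vehicle.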
HT1080NT lethal: kills 2HG-producing HT-1080-NT fibrosarcoma cells. Potency, µM (doses to about 46.1 µM), for inactives: top-dose activity, negative = less viability, actives largely listed as cytotoxic. HT-1080-NT fibrosarcoma viability, CellTiter-Glo ATP luminescence, 48 h. AID 686970. 1.6% of 360,000 active;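 note: NT is the 2HG producing partner of a matched IDH1 knockdown line; potency is the fitted concentration of half-maximal effect; 0% = DMSO-treated cells and -100% = media-only wells without cells; nearly all actives have a fitted effect of over 55% in size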
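Toxicity toward the 2HG-producing NT line was scored as %Activity, normalised to DMSO and no-cell wells, from CellTiter-Glo luminescence after 48 hours' treatment.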
DT40 TDP1 CPT: growth inhibition of DT40 Tdp1-/-;hTDP1 cells with camptothecin (screen for TDP1 inhibitors); chicken DT40 Tdp1-/-;hTDP1 cells + 20 nM CPT, ATP luminescence, 48 h; Potency, µM (titrated, usually from 46.2 µM), for the others: at the highest dose activity change, negative = growth inhibition, most hits filed as inhibitors; 12% of 420,000 active; AID 686979; note: potency is the fitted concentration of half-maximal effect; nearly all actives have a fitted effect of over 55% in size
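Chicken DT40 Tdp1-/- cells complemented with human TDP1, 400 cells/well, exposed to compounds plus 20 nM camptothecin for at least 48 h at 37 C; viability read as ATP content by CellTiter-Glo luminescence.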
HT1080 IDH1KD tx: kills HT-1080 cells with IDH1 knockdown | HT-1080 IDH1 knockdown viability, ATP luminescence, 48 h | Potency, µM (highest dose often 46.1 µM), without a hit: at the highest dose activity, negative = toxicity, actives largely listed as cytotoxic | 2% of 360,000 active | AID 686971;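 note: potency is the fitted concentration of half-maximal effect; 0% = DMSO wells and -100% = cell-free medium wells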
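Luminescent ATP read-out (CellTiter-Glo, 10 min at room temperature) after 48 h compound exposure at 37 °C gave viability of IDH1-knockdown HT-1080 cells. Activity was normalised to DMSO and cell-free wells, then fitted as concentration-response curves.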
An asterisk follows results filed as active; ? = inconclusive; . = no result shown; [ ] = remark or other dose. Unless noted, calls come from the whole dose curve; as a rule, active = well fitted curve in the direction sought with a large enough effect; inconclusive = small, poorly fitted or top-dose-only effect, or another doubt; inactive = no such curve, though single readings can be large; an effect the other way counts as inactive or inconclusive. Unless noted, % is set by controls: 0 for no effect and ±100 for the full control effect.

SMILES | IL1B secr inh | TDP1 cell noCPT | ELG1 DNA repair | HT1080NT lethal | DT40 TDP1 CPT | HT1080 IDH1KD tx
Cc1nc2oc3c(NCC4CCCO4)ncnc3c2c2c1COC(C)(C)C2 (stereo unspecified) | ? | -1% | ? | 8% | 0% | 3%
Cc1ccc(C(=O)c2coc3ccc(O)c(CN4CCN(C)CC4)c23)cc1 | -54* | 18µM* | -14% | -6% | 13µM* | -18%
CCC1(CC)C(=O)N(c2ccccc2)C(=N)N(c2ccccc2)C1=O | 9 | 4% | . | -4% | 23% | 0%
COc1ccc(SC2=C[C@@]3(O)CC[C@@H](O)[C@@](Sc4ccc(OC)cc4)(C2=O)[C@H]3O)cc1 | 45 | 16µM* | . | -13% | 23µM* | -18%
Cc1ccccc1-c1nnn(CC(=O)NC(=O)NC2CCCC2)n1 | -54* | -10% | 13% | 0% | -5% | 1%
O=C(c1ccc2c(c1)N(Cc1ccccc1)C(=O)c1ccccc1S2(=O)=O)N1CCN(c2ccccn2)CC1 | . | 21µM* | . | . | ? | .
O=C(c1ccc([N+](=O)[O-])s1)N1CCN(c2ccc(C(F)(F)F)cn2)CC1 | 15 | 16µM* | ? | -12% | 13µM* | -15%
CC(=O)Nc1ccc(Nc2cc(-c3ccccc3)nc3ncnn23)cc1 | ? | -17% | 2% | -6% | -22% | -18%
CCOC(=O)Cn1nc(C)c(NC(=O)c2cccc([N+](=O)[O-])c2)c1C | -10 | 3% | -7% | 15% | 11% | ?
CCC(=O)N1CCc2cc(CNC(=O)c3ccc(C#N)cc3)ccc21 | . | -23% | . | . | ? | .
CN1CCN(S(=O)(=O)c2ccc(N3CCN(c4ccccc4Cl)CC3)nc2)CC1 | 17 | 15µM* | 11% | 2%[9.24 µM] | 21µM* | -3%
CCOC(=O)c1ccc(CN(Cc2ccc(F)cc2)S(=O)(=O)c2ccc(F)cc2)cc1 | . | ? | . | . | -15% | .
COc1ccc([C@H]2N[C@]3(CCCN(Cc4ccc(Cl)cc4)C3=O)[C@H]3C(=O)N(Cc4ccccc4)C(=O)[C@@H]23)cc1 | -22 | 23µM* | . | -14% | 18µM* | -21%
COc1ccc(OC)c(CNc2ccc([N+](=O)[O-])cc2C)c1 | -69* | 0% | -30% | -6% | 6% | -4%
CC(CCC(=O)O)C1CCC2C3CC(O)C4CC(O)CC[C@]4(C)C3CCC12C (stereo partly specified) | 8 | -1% | . | 1% | -5% | 12%
CN(CC(=O)Nc1ccc(F)c(F)c1F)C(=O)/C=C/c1ccco1 | -2 | -14% | ? | -1% | 3% | -1%
CCCCOc1ccccc1NC(=O)CC1Sc2ccccc2NC1=O (stereo unspecified) | . | ? | . | . | 21µM* | .
CCc1ccc(/C=C2\Oc3ccc(C(=O)OC)cc3C2=O)cc1 | 23 | ? | ? | 14% | -13% | ?
Cc1ccc(NC(=O)C(Cc2ccccc2)NS(=O)(=O)c2ccc3c(c2)oc(=O)n3C)cc1F (stereo unspecified) | . | -17% | . | . | -10% | .
O=C(Nc1ccc(Cl)cc1)C1Cc2c(-c3ccccc3)ccnc2O1 (stereo unspecified) | -79* | ? | . | -16% | ? | -25%
Cc1ccsc1CCN1C(=O)N(c2ccc(F)cc2)C(=O)C1CC(=O)Nc1ccccc1 (stereo unspecified) | . | 23µM* | . | . | ? | .
COc1ccc(Nc2nc(N3CCOCC3)nc(N3CCOCC3)n2)cc1 | -10 | ? | ? | -5% | -23% | -4%
S=C(NCC1(c2ccccc2)CCCC1)Nc1ccccc1 | 9 | 12µM* | ? | -8% | 21µM* | -9%
CC12CCC(O)CC1=CCC1C2CCC2(C)C3=NN=CC3CC12 (stereo unspecified) | 54 | ? | . | ? | -17% | 33µM*
CC(NC(=O)CCn1c(=O)c2cccn2c2ccc(F)cc21)c1ccccc1 (stereo unspecified) | . | -14% | . | . | -5% | .
SMILES | IL1B secr inh | TDP1 cell noCPT | ELG1 DNA repair | HT1080NT lethal | DT40 TDP1 CPT | HT1080 IDH1KD tx
COc1ccc(Cn2cc(Cn3c4ccccc4c(=O)n3C(C)C)nn2)cc1 | 14 | -7% | . | 20% | -20% | 19%
O=C(c1ccc2c(c1)N(Cc1ccc(Cl)cc1)C(=O)c1ccccc1S2(=O)=O)N1CCCC1 | . | 26µM* | . | . | 21µM* | .
COc1cccc(CNC(=O)CCCc2cn(C)c3ccccc23)c1 | -23 | 5% | -18% | 1% | 0% | -2%
COc1c2c(cc3ccc(=O)oc13)CCO2 | ? | 16% | -4% | 5% | 7% | 2%
O=C(NC(=O)N1CCN(c2ccc(F)cc2)CC1)c1ccccc1 | 0 | -4% | 8% | ? | -8% | -1%
COCC1CCN(C(=O)c2ccc3nc(Cc4cccc(Cl)c4)oc3c2)CC1 | -9 | 18µM* | . | -3% | 21µM* | -8%
COc1ccc(C(=O)C2CCCN(Cc3c(F)ccc(F)c3F)C2)c(OC)c1 (stereo unspecified) | -66* | ? | -9% | 5% | 19% | -7%
Cc1ccc(NC(=O)N(Cc2ccc3c(c2)OCO3)Cc2cc3cc4c(cc3[nH]c2=O)OCCO4)cc1 | ? | ? | 21µM* | 9% | 18µM* | 4%
CCOC(=O)C1Nc2ccc(OC(F)(F)F)cc2C2C=CCC12 (stereo unspecified) | -14 | ? | . | -5% | ? | -10%
Cc1ccc(C)c(OCC(O)CN2C(C)CCCC2C)c1 (stereo unspecified) | 20 | ? | -1% | -6% | 23µM* | ?
CCOc1ccccc1Nc1nnc(-c2cc3cc(Cl)ccc3oc2=O)s1 | . | 2.3µM* | . | . | 2.3µM* | .
Cc1c(C(=O)N2CCN(c3ccccn3)CC2)oc2c1C(=O)CC(C)(C)C2 | 10 | ? | ? | 2% | ? | 7%
COc1ccc(-c2cc(C)no2)cc1S(=O)(=O)Nc1cccc(C)c1 | 11 | -26% | 13% | -18% | -9% | ?
CCOCCCN1C(=O)CN(C2CCCCCC2)C(=O)C1c1ccc(OC)cc1 (stereo unspecified) | 5 | ? | ? | 9% | 7.9µM* | -11%
Cc1sc2nc3c(C(=O)N4CCCC4)cc(C(=O)c4ccccc4O)cn3c(=O)c2c1C | ? | 13µM* | ? | 4% | ? | 10%
Cc1ccc(S(=O)(=O)N[C@H](C(=O)OCC(=O)NC(=O)C2CCCCC2)C(C)C)cc1 | 16 | -2% | -4% | 0% | 2% | -1%
Cc1cccc(C)c1NC(=O)CNC(=O)c1ccncc1 | 6 | 1% | 16% | 10% | -3% | 15%
COCC(=O)N(c1ccccc1)C(C)C(=O)OC (stereo unspecified) | 9 | -19% | 7% | 3% | -4% | 2%
